Assay outcomes from PubChem BioAssay.
This is one part of a sample in which hits are shown more often than they occur.
GRP78 ERSR act: induces the endoplasmic reticulum stress response in human glioma cells; AID 602332; Potency, µM, for inactives: at the highest dose activation, most hits filed as activators; U87-MG GRP78 promoter luciferase reporter, 16 h; 420,000 compounds, 0.02% hits; further: series mostly up to about 76 µM; % of control where 0% means no effect; nearly all actives have a fitted effect of over 35% in size
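ERSR induction read as luciferase luminescence (Bright-Glo, 10 min at room temperature) in stably transfected human U87-MG glioma cells exposed to compounds for 16 h, using GRP78 as sensor.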
12-LOX inh: ALOX12 (human) lipoxygenase inhibition; 580,000 compounds, 1.1% hits; P18054; Potency, µM (series often up to 108 µM), for the others: at the top dose activity change, negative = inhibition, usual class: inhibitors; purified 12hLO, xylenol orange hydroperoxide absorbance; further: on the % scale 0 is the no-effect control and ±100 the full control effect
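Hydroperoxide product was detected by ferrous iron/xylenol orange as the 573 to 405 nm absorbance ratio. Arachidonic acid at 40 uM (final) was turned over for 30 min at room temperature by 150 nM human 12hLO, pH 7.0 Hepes buffer, after 15 min compound preincubation.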
Sfp PPTase inh: blocks B. subtilis Sfp PPTase activity; Biochemical Sfp PPTase activity, qHTS; Potency, µM, inactives show largest response in the series, negative = inhibition, usual class: inhibitors; 310,000 compounds, 3.5% hits;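 further: the enzyme is Sfp with the accession as filed and its product quenches rhodamine fluorescence; 0% = enzyme reaction without inhibitor and -100% = no enzyme wells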
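Step 1, compound plus 15 nM Sfp-PPTase, 15 min, room temperature. Step 2, add rhodamine-CoA (5 uM) and BHQ-2-YbbR (12.5 uM). Step 3, read 525/598 nm fluorescence at 0 and 30 min.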
VDR inh: blocks the human vitamin D receptor | VDR-SRC2-3 peptide fluorescence polarization, 2 h | Potency, µM, for the others: max response, negative = inhibition, most hits filed as inhibitors | AID 504847 | 400,000 compounds, 0.93% hits; further: on the % scale 0 is the no-effect control and ±100 the full control effect
Target sequence (P11473 whole entry, looked up): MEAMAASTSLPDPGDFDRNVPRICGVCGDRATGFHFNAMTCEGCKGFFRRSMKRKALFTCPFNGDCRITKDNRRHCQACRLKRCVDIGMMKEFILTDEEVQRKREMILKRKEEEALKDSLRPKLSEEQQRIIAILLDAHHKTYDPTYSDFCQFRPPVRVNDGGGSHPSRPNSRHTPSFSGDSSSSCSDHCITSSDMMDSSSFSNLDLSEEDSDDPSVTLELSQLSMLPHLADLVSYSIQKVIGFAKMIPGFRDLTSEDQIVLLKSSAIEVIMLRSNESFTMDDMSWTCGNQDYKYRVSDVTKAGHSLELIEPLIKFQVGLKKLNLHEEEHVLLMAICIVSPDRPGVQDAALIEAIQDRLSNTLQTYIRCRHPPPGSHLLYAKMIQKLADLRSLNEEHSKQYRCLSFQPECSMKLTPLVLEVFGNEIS
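After 23 nl compound addition and a short centrifugation, plates sat for 2 hours at ambient temperature; polarization of fluorescence then indicated loss of VDR binding to peptide SRC2-3.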
G9a block: blocks human histone lysine methyltransferase G9a | Q96KQ7 | G9a H3K9 monomethylation, AlphaScreen, 2 h | Potency, µM (doses to about 102 µM), without a hit: at the top dose activity, negative = inhibition, actives largely listed as inhibitors | 350,000 compounds, 8.8% hits | AID 504332; further: on the % scale 0 is the no-effect control and ±100 the full control effect; nearly all actives have a fitted effect of over 75% in size
Target sequence (Q96KQ7 913-1193 limits assumed): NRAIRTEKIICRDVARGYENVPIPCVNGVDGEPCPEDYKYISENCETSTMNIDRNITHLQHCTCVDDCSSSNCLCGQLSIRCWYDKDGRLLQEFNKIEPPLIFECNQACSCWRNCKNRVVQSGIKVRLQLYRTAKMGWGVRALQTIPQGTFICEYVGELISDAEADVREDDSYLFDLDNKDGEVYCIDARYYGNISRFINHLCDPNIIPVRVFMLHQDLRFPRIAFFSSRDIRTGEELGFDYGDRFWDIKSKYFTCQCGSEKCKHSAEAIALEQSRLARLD
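Chemiluminescent proximity detection of H3K9 monomethylation, read after 10 min bead incubation in the dark. Reaction: 20 nM G9a, 500 nM biotin-H3K9 peptide, 20 uM SAM cofactor, 2 h, room temperature, following 15 min enzyme-compound preincubation.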
Active calls of the source: *; ! = not active in a repeat; [ ] = dose if it differs, or a comment. The call rests on the fitted dose curve; in most records, active means well fitted curve in the direction sought with a large enough effect; inconclusive means small, poorly fitted or top-dose-only effect, or another doubt; inactive means no such curve, though single readings can be large; an effect the other way counts as inactive or inconclusive. Potency means the concentration at half of the fitted maximal effect.

Results for CC1CCC(N2CCN(C(=O)COc3ccccc3)CC2)CC1 (stereo not drawn) ?
GRP78 ERSR act: -2%; 12-LOX inh: inconclusive; Sfp PPTase inh: -23%; VDR inh: -25%; G9a block: 11µM*

How did O=C1c2ccccc2C(=O)c2ccccc21 do in these assays?
GRP78 ERSR act: -1%; 12-LOX inh: 2%; Sfp PPTase inh: 22%; VDR inh: 5%; G9a block: 0%[59 µM]

Results for CCC(CN)c1ccccc1 (stereo not drawn) ?
12-LOX inh: 4%

Results for CCCSP(=S)(OCC)Oc1ccc(Cl)cc1Cl (stereo not drawn) ?
GRP78 ERSR act: -2%; Sfp PPTase inh: inconclusive; VDR inh: 7.1µM*

Results for O=C1NC[C@H]2CN(C3CCC3)CCN12 ?
12-LOX inh: 28%[176 µM]

How did COc1ccc(OCC(=O)N2CCN(Cc3ccc4c(c3)OCO4)CC2)cc1 do in these assays?
GRP78 ERSR act: -1%; 12-LOX inh: -1%; Sfp PPTase inh: 26%; VDR inh: 40%; G9a block: 5%

What do the screens show for `Clc1ccccc1CN1CCN(c2cccc3[nH]ccc23)CC1`?
GRP78 ERSR act: 0%; Sfp PPTase inh: 11%; VDR inh: inconclusive; G9a block: 28µM*

What do the screens show for `NCc1cn(C[C@H]2CC3CCN2C[C@@H]3C(=O)N2CCCC2)nn1` (stereo partly drawn)?
12-LOX inh: 47%[176 µM]

How did Cc1cccc(OCCn2cccc2/C=C2/C(=O)NC(=O)N(Cc3ccco3)C2=O)c1 do in these assays?
GRP78 ERSR act: 4%; 12-LOX inh: -72%; Sfp PPTase inh: 56µM*; VDR inh: 8%

Results for NC(=S)c1cn(C2OC(CO)C(O)C2O)c2ncnc(N)c12 (stereo not drawn) ?
GRP78 ERSR act: -5%; 12-LOX inh: -12%; Sfp PPTase inh: 7.9µM*; VDR inh: inconclusive; G9a block: 10µM*

How did Cc1cc(C(C#N)c2ccc(Cl)cc2)c(Cl)cc1NC(=O)c1cc(I)cc(I)c1O (stereo not drawn) do in these assays?
GRP78 ERSR act: -2%; 12-LOX inh: inconclusive; Sfp PPTase inh: inconclusive; VDR inh: inconclusive; G9a block: 14µM*

What do the screens show for `COc1ccc(NC(=O)N2[C@H]3CC[C@@H]2c2cnc(C)nc2C3)c(C)c1`?
12-LOX inh: 0%

How did CCN(CC)c1ccc(CC2C(=O)N(C)C(=O)N(C)C2=O)cc1 do in these assays?
GRP78 ERSR act: -5%; Sfp PPTase inh: inconclusive; VDR inh: -14%; G9a block: 13µM*

Results for Cc1[nH]c2ccccc2c1C1=CCNCC1 ?
GRP78 ERSR act: -4%; 12-LOX inh: 10%; Sfp PPTase inh: 1%; VDR inh: 5%; G9a block: 50µM*

How did CN(C)c1ccc(C(=O)NC[C@H]2C[C@@H]3CCN2C[C@@H]3CN2CCc3ccccc3C2)cc1 do in these assays?
12-LOX inh: 2%[176 µM]

Results for C/C=C1\C[N@@+]2(C)CC[C@@]34C(=C(C=O)[C@H]1C[C@H]32)Nc1ccccc14 ?
GRP78 ERSR act: -3%; Sfp PPTase inh: 35µM*; VDR inh: 6%; G9a block: inconclusive

What do the screens show for `CCC(C)n1c(O)c(C=NC(C)c2ccccc2)c(=O)[nH]c1=S` (stereo not drawn)?
GRP78 ERSR act: -2%; 12-LOX inh: 100%; Sfp PPTase inh: -4%; VDR inh: -1%

How did COc1cc2c(cc1O)C(Cc1ccc(O)cc1)NCC2 (stereo not drawn) do in these assays?
GRP78 ERSR act: -2%; 12-LOX inh: 25%; Sfp PPTase inh: -4%; VDR inh: -8%; G9a block: 79µM*

What do the screens show for `O=C(C1CCC1)N1[C@H]2CC[C@@H]1c1cnc(-c3ccc(F)cc3)nc1C2`?
12-LOX inh: 30%

How did O=C(c1ccccn1)N1C[C@@H]2C[C@H](C1)c1ccc(NS(=O)(=O)c3cccs3)c(=O)n1C2 do in these assays?
12-LOX inh: 2%

What do the screens show for `O=C(c1ccc(C(F)(F)F)cc1)N1CCC(C(=O)O)(c2ccccc2)CC1`?
12-LOX inh: 3%[6.33 µM]

What do the screens show for `CCCCn1c(NC(=O)c2ccco2)c(C(=O)OCC)c2nc3ccccc3nc21`?
GRP78 ERSR act: -3%; 12-LOX inh: inconclusive; Sfp PPTase inh: 50µM*; VDR inh: -72%; G9a block: inconclusive

How did N#Cc1ccc(NC(=O)CN2CCN(C(=O)c3cccs3)CC2)cc1Cl do in these assays?
GRP78 ERSR act: -3%; 12-LOX inh: -5%; VDR inh: 5%; G9a block: 40µM*

Results for CCCCn1c(O)c(/C=C2\C=Nc3ccccc32)c(=O)[nH]c1=O ?
GRP78 ERSR act: 0%; 12-LOX inh: 11%; Sfp PPTase inh: -8%; VDR inh: 53%; G9a block: 71µM*

Results for COC(=O)c1ccc(C2SCC(=O)Nc3n[nH]c(C)c32)cc1 (stereo not drawn) ?
12-LOX inh: 8%

How did CC(C)N1CC2CCC(C1)N2S(C)(=O)=O do in these assays?
12-LOX inh: 6%[12.5 µM]

How did CCCOC(=O)c1c(N)n(Cc2cccs2)c2nc3ccccc3nc12 do in these assays?
GRP78 ERSR act: -3%; 12-LOX inh: -25%; Sfp PPTase inh: 4%; VDR inh: -25%; G9a block: 8%[59 µM]

How did COC(=O)c1nc(-c2ccc3c(n2)C(=O)C(N)=C(OC)C3=O)c(N)c(-c2ccc(OC)c(OC)c2O)c1C do in these assays?
GRP78 ERSR act: -8%; 12-LOX inh: 16µM*; Sfp PPTase inh: 16µM*; VDR inh: 10µM*; G9a block: 10µM*

Results for C[N+](C)(C)CCOC(=O)C(O)(c1ccccc1)c1ccccc1 ?
GRP78 ERSR act: -3%; Sfp PPTase inh: 7%; VDR inh: 8%; G9a block: inconclusive

How did O=[N+]([O-])c1ccc(C(=Nc2ccccc2)N2CC2)cc1 do in these assays?
GRP78 ERSR act: 3%; 12-LOX inh: 8%; VDR inh: -8%

How did CN(C)C(=O)[C@H]1CN2CCC1C[C@@H]2Cn1cc(C2(O)CCCCC2)nn1 (stereo partly drawn) do in these assays?
12-LOX inh: -5%[176 µM]

How did O=C(O)CCCCC1SCC2NC(=O)NC21 (stereo not drawn) do in these assays?
GRP78 ERSR act: -6%; 12-LOX inh: -11%; Sfp PPTase inh: 14%; VDR inh: 6%; G9a block: 7.9µM*!

What do the screens show for `COc1ccc(CN2C(=O)NC(=O)/C(=C/c3ccc([N+](=O)[O-])s3)C2=O)cc1`?
GRP78 ERSR act: -2%; 12-LOX inh: inconclusive; Sfp PPTase inh: 20µM*; VDR inh: 22µM*; G9a block: 8.9µM*

Results for O=C1N(c2ccccn2)C[C@H]2CN(Cc3ccccc3)CCN12 ?
12-LOX inh: 4%[176 µM]

What do the screens show for `O=C(O)COc1ccccc1`?
GRP78 ERSR act: 0%; 12-LOX inh: 1%; Sfp PPTase inh: -3%; VDR inh: -10%; G9a block: 1%[0.501 µM]

How did CC1=NOC2(CCCN(Cc3ccccn3)C2)C1 (stereo not drawn) do in these assays?
12-LOX inh: 31%[176 µM]
